Laboratory results as given in PubChem BioAssay (NCI).
Values joined by “and” are separate entries in the source; they are usually repeats but may differ in a detail not shown here. Identical values can stand only once. The panel holds about 83,000 compounds, 20% with a hit somewhere; the sample as a whole holds those more often.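 In brief: 96-well plates, 48 h treatment, single concentration, percent growth endpoint.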 Active and inactive are the calls of the source. The calls were made as follows: active = growth percent below 10; inactive = the rest.

Columns and labels:
Experiment in all cases: NCI-60 one-dose screen, 48 h (100 = growth as untreated, 0 = no growth, -100 = all killed)
Conditions in all cases: 10 µM unless noted
NCI-H23 lung = test system: NCI-H23 lung
NCI-H226 lung = test system: NCI-H226 lung
HOP-62 NSCLC = test system: HOP-62 NSCLC
NCI-H460 lung = test system: NCI-H460 lung
HOP-92 NSCLC = test system: HOP-92 NSCLC
NCI-H522 lung = test system: NCI-H522 lung
A549/ATCC NSCLC = test system: A549/ATCC NSCLC
786-0 renal = test system: 786-0 renal
COLO 205 colon = test system: COLO 205 colon
DU-145 prostate = test system: DU-145 prostate
K-562 leukemia = test system: K-562 leukemia
MALME-3M melanoma = test system: MALME-3M melanoma
MDA-MB-231 breast = test system: MDA-MB-231 breast
RXF 393 renal = test system: RXF 393 renal
SF-268 CNS = test system: SF-268 CNS
SF-295 CNS = test system: SF-295 CNS
SF-539 CNS = test system: SF-539 CNS
UACC-257 melanoma = test system: UACC-257 melanoma
M14 melanoma = test system: M14 melanoma
NCI-H322M lung = test system: NCI-H322M lung

Row | Compound | growth (NCI-H23 lung) | growth (NCI-H226 lung) | growth (HOP-62 NSCLC) | growth (NCI-H460 lung) | growth (HOP-92 NSCLC) | growth (NCI-H522 lung) | growth (A549/ATCC NSCLC) | growth (786-0 renal) | growth (COLO 205 colon) | growth (DU-145 prostate) | growth (K-562 leukemia) | growth (MALME-3M melanoma) | growth (MDA-MB-231 breast) | growth (RXF 393 renal) | growth (SF-268 CNS) | growth (SF-295 CNS) | growth (SF-539 CNS) | growth (UACC-257 melanoma) | growth (M14 melanoma) | growth (NCI-H322M lung)
1 | O=CC(O)C(O)C(O)CO (configuration not stated) | 13.3% (inactive) and 100% (inactive) | 93.9% (inactive) and 101% (inactive) | 114% (inactive) and 97.6% (inactive) | 98.7% (inactive) and 111% (inactive) | 119% (inactive) | 33.4% (inactive) | 102% (inactive) | 104% (inactive) and 97.6% (inactive) | 97.7% (inactive) and 106% (inactive) | 107% (inactive) and 108% (inactive) | 114% (inactive) and 99.3% (inactive) | 122% (inactive) | 92.5% (inactive) and 125% (inactive) | 104% (inactive) | 107% (inactive) and 100% (inactive) | 121% (inactive) | 88.1% (inactive) and 111% (inactive) | 106% (inactive) | 113% (inactive) and 98% (inactive) | 
2 | O=c1c2ccccc2nc2n1Cc1nc3ccccc3c(=O)n1C2 | 92.2% (inactive) and 100% (inactive) | 89.5% (inactive) and 97.8% (inactive) |  | 95.1% (inactive) and 101% (inactive) | 95.3% (inactive) and 114% (inactive) | 89.9% (inactive) and 93.3% (inactive) |  | 103% (inactive) and 104% (inactive) | 111% (inactive) and 130% (inactive) | 96.4% (inactive) and 102% (inactive) | 107% (inactive) and 62.5% (inactive) | 80.1% (inactive) and 108% (inactive) | 99.2% (inactive) and 105% (inactive) | 107% (inactive) and 108% (inactive) | 87.5% (inactive) and 103% (inactive) | 105% (inactive) and 112% (inactive) | 99% (inactive) and 102% (inactive) | 98.3% (inactive) and 112% (inactive) | 89.3% (inactive) and 94.1% (inactive) | 97.8% (inactive) and 102% (inactive)
3 | CCN(CC)CCC(CNc1ccnc2cc(Cl)ccc12)c1ccc(OC)cc1 (configuration not stated) | 72.4% (inactive) and 66.1% (inactive) | 97.2% (inactive) and 95.5% (inactive) |  | 70.1% (inactive) and 62.9% (inactive) | 47.3% (inactive) and 59.4% (inactive) | 25.8% (inactive) and 20.3% (inactive) |  | 62.1% (inactive) and 73.7% (inactive) | 33.3% (inactive) and -41.5% (active) | 84.7% (inactive) and 96.7% (inactive) | 6.83% (active) and 1.92% (active) | -69.1% (active) and -65.7% (active) | 33.1% (inactive) and 44.1% (inactive) | 33.6% (inactive) and 38.1% (inactive) | 75.9% (inactive) and 76.8% (inactive) | 46.5% (inactive) and 1.95% (active) | -80.6% (active) and -66.8% (active) | -70% (active) and -74.4% (active) | -60.3% (active) and -78.3% (active) | 60.4% (inactive) and 64.8% (inactive)
4 | O=C(O)C1(C(=O)O)CCC1.[NH2-].[NH2-].[Pt+2] | 104% (inactive) and 87.6% (inactive) | 99% (inactive) and 98.5% (inactive) |  | 116% (inactive) and 92.4% (inactive) | 70.1% (inactive) | 98.3% (inactive) and 76.1% (inactive) | 99.3% (inactive) and 97.5% (inactive) | 101% (inactive) and 98.7% (inactive) | 106% (inactive) and 115% (inactive) | 127% (inactive) and 104% (inactive) | 65.9% (inactive) | 86.4% (inactive) and 94.2% (inactive) | 94.4% (inactive) and 8.97% (active) | 93.9% (inactive) | 118% (inactive) and 96.4% (inactive) | 103% (inactive) and 96.9% (inactive) | 100% (inactive) and 89% (inactive) | 102% (inactive) and 95.7% (inactive) | 99.2% (inactive) and 104% (inactive) | 99.9% (inactive) and 110% (inactive)
5 | CCCCCCCCCCCCCCCCOc1ccc(C)cc1 | 98.2% (inactive) | 107% (inactive) |  | 114% (inactive) |  | 104% (inactive) | 102% (inactive) | 107% (inactive) | 111% (inactive) | 110% (inactive) | 108% (inactive) | 103% (inactive) | 100% (inactive) | 118% (inactive) | 114% (inactive) |  | 93.2% (inactive) | 111% (inactive) | 111% (inactive) | 111% (inactive)
6 | Clc1ccc(NC(Nc2ccc(Cl)cc2)C(Cl)(Cl)Cl)cc1 | 78.1% (inactive) and 96.5% (inactive) | 107% (inactive) and 96.8% (inactive) | 61.3% (inactive) and 86.3% (inactive) | 93.9% (inactive) and 105% (inactive) | 105% (inactive) | 71.2% (inactive) and 72.1% (inactive) | 80.9% (inactive) and 92.3% (inactive) | 68.5% (inactive) and 93.6% (inactive) | 129% (inactive) and 101% (inactive) | 112% (inactive) and 100% (inactive) | 17.7% (inactive) and 43.8% (inactive) | 101% (inactive) and 114% (inactive) | 87.3% (inactive) and 116% (inactive) | 111% (inactive) and 113% (inactive) | 87.7% (inactive) and 90.5% (inactive) | 90.3% (inactive) and 97% (inactive) | 110% (inactive) and 100% (inactive) | 90.1% (inactive) and 99.6% (inactive) | 71.1% (inactive) and 82.3% (inactive) | 
7 | Nc1ccc2ccc(N)cc2c1 | 69.7% (inactive) | 95.7% (inactive) |  | 91.7% (inactive) | 101% (inactive) |  | 82.5% (inactive) | 94.3% (inactive) | 89.6% (inactive) | 96.1% (inactive) | 57.3% (inactive) | 33.1% (inactive) | 62.1% (inactive) | 88.1% (inactive) | 84.3% (inactive) | 72.1% (inactive) | 107% (inactive) |  | 84.1% (inactive) | 69.1% (inactive)
8 | Oc1ccccc1C=NCC1CCC(CN=Cc2ccccc2O)CC1 (configuration not stated) | 78.9% (inactive) | 101% (inactive) |  | 41.7% (inactive) |  | 57.7% (inactive) | 92.2% (inactive) | 108% (inactive) | 97.3% (inactive) | 3.17% (active) | 99.4% (inactive) | 113% (inactive) | 101% (inactive) | 76.4% (inactive) | 93.9% (inactive) | 71.6% (inactive) | 100% (inactive) | 102% (inactive) | 98.8% (inactive) | 80.3% (inactive)
9 | Clc1nc(Oc2ccccc2)nc(-c2cn(-c3ccccc3)c3ccccc23)n1 | 14.5% (inactive) | 80.2% (inactive) |  | 97.2% (inactive) | -40.8% (active) | 111% (inactive) | 102% (inactive) | 101% (inactive) | 98.1% (inactive) | 76.7% (inactive) | 36.9% (inactive) | 85.7% (inactive) | 40% (inactive) | 42.9% (inactive) | 28.3% (inactive) | 86.2% (inactive) | 91.1% (inactive) | 93.6% (inactive) | 71.1% (inactive) | 93.5% (inactive)
10 | CCN(CC)CCOc1ccc(/C=N/Nc2nc3c([nH]2)c(=O)n(C)c(=O)n3C)cc1 | 89.8% (inactive) and 103% (inactive) | 102% (inactive) and 101% (inactive) | 103% (inactive) and 108% (inactive) | 109% (inactive) and 105% (inactive) | 94.6% (inactive) | 84.8% (inactive) and 93.3% (inactive) | 104% (inactive) and 110% (inactive) | 91.7% (inactive) and 107% (inactive) | 112% (inactive) and 111% (inactive) | 115% (inactive) and 108% (inactive) | 109% (inactive) and 103% (inactive) | 96.6% (inactive) and 82.1% (inactive) | 103% (inactive) and 87.4% (inactive) | 114% (inactive) and 122% (inactive) | 111% (inactive) and 102% (inactive) | 113% (inactive) and 98.7% (inactive) | 97.2% (inactive) and 95.5% (inactive) | 102% (inactive) and 108% (inactive) | 96.7% (inactive) and 97.6% (inactive) | 
11 | O=C1c2ccccc2C(=O)N1/N=C/c1ccc2c(c1)OCO2 | 120% (inactive) | 101% (inactive) |  | 112% (inactive) | 74.4% (inactive) | 64.5% (inactive) | 87.7% (inactive) | 104% (inactive) | 99.5% (inactive) | 116% (inactive) | 99.8% (inactive) | 110% (inactive) | 87.2% (inactive) | 107% (inactive) | 103% (inactive) | 129% (inactive) | 101% (inactive) | 99.7% (inactive) | 99.7% (inactive) | 95.1% (inactive)
